{"source": "ChEMBL document CHEMBL3988442", "about": "“University of Dundee, Small-Polar-MMV Screening Library” (2021)", "note": "The campaign covered roughly 69,000 compounds. About 420 (0.61%) showed an effect of 50% or more. What follows is part of a selection rich in strong results, with near analogues and random picks from the rest."}
{"molecular_target": "T1, Histidine--tRNA ligase (Leishmania infantum) (UniProt A4I591)", "T1 sequence (whole entry)": "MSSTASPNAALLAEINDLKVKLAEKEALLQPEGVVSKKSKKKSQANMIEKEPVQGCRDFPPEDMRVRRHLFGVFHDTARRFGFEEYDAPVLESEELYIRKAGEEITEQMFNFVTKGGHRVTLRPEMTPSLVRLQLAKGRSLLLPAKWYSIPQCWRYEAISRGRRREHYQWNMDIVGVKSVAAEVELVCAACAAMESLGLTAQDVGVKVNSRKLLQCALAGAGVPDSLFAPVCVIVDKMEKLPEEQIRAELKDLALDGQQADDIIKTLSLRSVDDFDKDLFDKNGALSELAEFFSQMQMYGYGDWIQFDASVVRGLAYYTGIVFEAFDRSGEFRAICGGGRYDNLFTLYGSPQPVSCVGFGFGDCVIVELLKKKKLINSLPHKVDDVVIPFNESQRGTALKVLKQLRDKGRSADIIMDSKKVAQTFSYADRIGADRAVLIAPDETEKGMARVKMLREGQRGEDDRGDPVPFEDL", "assay": "Leishmania infantum Histidine tRNA synthetase (LdHisRS)", "format": "functional", "set-up": "scale not given: in the data most compounds retested in dose-response had high values", "settings": "30 µM", "units": {"Percent Effect": "%"}}
{"smiles": "COc1ccc(-c2nc(CN3CCc4c(ncn4C)C3)cs2)cc1", "Percent Effect": 57.5}
{"smiles": "COc1ccc(OC)c(C2CCN(CC(C)(C)N3CCOCC3)C2)c1", "note": "(stereo not drawn)", "Percent Effect": 12.7}
{"smiles": "CC1CCN(c2ncc3c(n2)CN(c2ccc(F)cc2)C3=O)CC1", "Percent Effect": 12.4}
{"smiles": "Cc1ccc(S(=O)(=O)NC(CO)CC(C)C)cc1N(C)C", "note": "(stereo not drawn)", "Percent Effect": 43.4}
{"smiles": "Cc1ccc(CN2C[C@H](N(C)Cc3cncnc3)[C@H]3OCCC[C@H]32)o1", "Percent Effect": 15.4}
{"smiles": "Cc1ncnc(N2CCCN(c3nc4ccccc4s3)CC2)c1C", "Percent Effect": 25.7}
{"smiles": "CS(=O)(=O)CCOCCNc1ccc(Br)cn1", "Percent Effect": 16.9}
{"smiles": "CN(C)S(=O)(=O)N1CC[C@]2(O)CCN(CCc3cccc(F)c3)C[C@@H]2C1", "Percent Effect": 43.4}
{"smiles": "CCNC(=O)N1CC[C@H]2CC(=O)N(CC(N)=O)CC[C@H]2C1", "Percent Effect": 11.1}
{"smiles": "Cc1nnsc1C(=O)N1CC[C@H](c2ccccc2)[C@@H]2[C@H]1CCCCN2C", "Percent Effect": 7.29}
{"smiles": "CC(=O)N1CC[C@@]2(O)CCCC[C@H]2[C@@H]1c1ccccc1", "Percent Effect": -75.8}
{"smiles": "Cc1noc(C)c1CN1CC[C@H]2OCC[C@@H](C(=O)N3CCCO3)[C@H]2C1", "Percent Effect": 20}
{"smiles": "COc1ccc(CN2C[C@@H]3COC[C@]3(CN(C)C)C2)cc1", "Percent Effect": 17.6}
{"smiles": "O=S(=O)(CCCn1cncn1)Cc1ccc(F)cc1Cl", "Percent Effect": 109}
{"smiles": "Cc1nnc(N2C[C@H](C(=O)NCC3CC3)[C@@H]3CCO[C@@H]3C2)s1", "Percent Effect": 2.91}
{"smiles": "CN1CCCC(Cc2ccnc3ccncc23)CC1", "note": "(stereo not drawn)", "Percent Effect": 0}
{"smiles": "c1cncc(N2CCC3(CCCN(c4ccncc4)C3)CC2)c1", "Percent Effect": 15.3}
{"smiles": "CCN(CC)[C@H]1COC[C@@H]2CN(Cc3cnn(C)c3)C[C@@H]21", "Percent Effect": 15.8}
{"smiles": "Cn1cc(C(=O)N2CCN(Cc3cscn3)CC2)ccc1=O", "Percent Effect": 15.3}
{"smiles": "Cc1noc(C)c1CNc1cccc(C(=O)N(C)c2ccccc2)c1", "Percent Effect": -0.855}
{"smiles": "CC(=O)c1c(C)nn(CC(=O)Nc2ccc(F)cc2)c1C", "Percent Effect": 15.7}
{"smiles": "Cc1nc(CN2CCc3nc(NC(C)C)nc(C)c3C2)cs1", "Percent Effect": 47.9}
{"smiles": "NCC1Cc2cc(Oc3cc(F)c(CN4CCCC4)c(F)c3)ccc2O1", "note": "(stereo not drawn)", "Percent Effect": 57.5}
{"smiles": "Cc1csc(N2CCN(C(=O)CCC(=O)c3ccc(C)s3)CC2)n1", "Percent Effect": 50}
{"smiles": "Cc1cnc(C(=O)N(CCN(C)C)Cc2ccc(Cl)cc2)cn1", "Percent Effect": 24}
{"smiles": "Cc1nnsc1CN1C[C@@H]2CC[C@H](C1)N(Cc1ccccc1)C2", "Percent Effect": 8.33}
{"smiles": "O=C1CC[C@@H]2[C@@H](CCN2C(=O)c2ccsc2)N1Cc1ccncc1", "Percent Effect": 14.7}
{"smiles": "COc1cccc(C2C3=C(COC3=O)Nc3[nH]nc(C)c32)c1OC", "note": "(stereo not drawn)", "Percent Effect": 16.7}
{"smiles": "c1cncc(NCCNC2CCSC2)c1", "note": "(stereo not drawn)", "Percent Effect": 62.9}
{"smiles": "C[C@H]1C(=O)NC[C@H]2CN(Cc3cccc(F)c3)C[C@H]21", "Percent Effect": 15.6}
{"smiles": "COc1cccc(C(=O)N2CCCCC2c2nccs2)c1OC", "note": "(stereo not drawn)", "Percent Effect": 4.39}
{"smiles": "CNc1nc2c(s1)C(c1cccc(F)c1F)CC(=O)N2", "note": "(stereo not drawn)", "Percent Effect": 45.7}
{"smiles": "Cc1nc([C@H]2C[C@H]3CN(C(=O)c4ccoc4C)CC[C@@H]3O2)no1", "Percent Effect": 15.1}
{"smiles": "CCOc1ccc(-c2c(C#N)c(N)nc3c2COCC3)cn1", "Percent Effect": 21.7}
{"smiles": "CN(C)C(=O)CO[C@H]1CN(Cc2cccc(C#N)c2)[C@@H]2COC[C@H]12", "Percent Effect": -11.4}
{"smiles": "Cc1nccn1-c1ccc(NS(=O)(=O)c2cnn(C)c2)cn1", "Percent Effect": 31.3}
{"smiles": "Cc1cs/c(=N/C(=O)c2csc(NCC(C)C)n2)[nH]1", "Percent Effect": 75.3}
{"smiles": "O=C(NCc1ccco1)[C@H]1CC[C@@H]2[C@@H](CCN2Cc2cccnc2)O1", "Percent Effect": 23.3}
{"smiles": "CCOc1ccc(Cl)cc1CNCCCn1ccnc1", "Percent Effect": 9.71}
{"smiles": "Cn1nc2c(cc1=O)CN(CC1CCCCO1)CC2", "note": "(stereo not drawn)", "Percent Effect": 104}
{"smiles": "COc1ccccc1CN1C(=O)O[C@@H]2CN(Cc3cccc(C)n3)C[C@@H]21", "Percent Effect": -1.67}
{"smiles": "c1ccc(-n2cc(CNCC3CCCN3c3cccnn3)nn2)cc1", "note": "(stereo not drawn)", "Percent Effect": 6.14}
{"smiles": "Cc1ccc(-c2noc(CN3CCc4nn(C)c(=O)cc4C3)n2)cc1", "Percent Effect": 70.7}
{"smiles": "O=C(c1cc(-c2ccco2)nc2c(Cl)cccc12)N1CC[C@H]2CNC[C@H]21", "Percent Effect": 40}
{"smiles": "O=C(Nc1cccn(Cc2ccc(F)cc2)c1=O)c1cnc[nH]1", "Percent Effect": 27.4}
{"smiles": "O=S(=O)(C1CC1)N1CCO[C@H]2[C@H](OCCN3CCCC3)CC[C@@H]21", "Percent Effect": 15.1}
{"smiles": "CS(=O)(=O)c1ccc(OCCCN2CCc3cncnc3C2)cc1", "Percent Effect": 12.5}
{"smiles": "COCCNC(=O)[C@H]1CN(c2nnc(C)s2)C[C@H]2OCC[C@@H]12", "Percent Effect": 5.11}
{"smiles": "COCCC(=O)N1C[C@@H]2COC[C@]2(COCc2cccnc2)C1", "Percent Effect": 10.7}
{"smiles": "COc1cccn(CC(=O)N2CCC3(CCNCC3)C2)c1=O", "Percent Effect": 116}
{"smiles": "NC(=O)NCC(=O)N1C[C@H]2CC[C@@H]1CN(Cc1cscn1)C2", "Percent Effect": 0}
{"smiles": "COC[C@@]12CCC[C@@H]1CN(C(=O)COC1CCCC1)C2", "Percent Effect": 0}
{"smiles": "Cc1nn(C)cc1NC(=O)CC1CCN(CCc2ccccc2)CC1", "Percent Effect": 5.67}
{"smiles": "O=C(C[C@@H]1COC[C@H]2CN(Cc3ccccc3)C[C@@H]12)N1CCCC1", "Percent Effect": 23.1}
{"smiles": "CC(=O)c1ccc(C(=O)N2C[C@@H]3CC[C@H](C2)N(CC2CCC2)C3)s1", "Percent Effect": 19.2}
{"smiles": "Cn1nc2c(cc1=O)CN(Cc1nnc(-c3ccco3)o1)CC2", "Percent Effect": 76.6}
{"smiles": "Cn1nc2c(cc1=O)CN(CC(=O)Nc1cc(C(C)(C)C)no1)CC2", "Percent Effect": 112}
{"smiles": "CC(c1ccccc1)N1Cc2nc(N(C)C)ncc2C1=O", "note": "(stereo not drawn)", "Percent Effect": 3.54}
{"smiles": "Cn1cc(C(=O)Nc2cccc(F)c2)ccc1=O", "Percent Effect": 26.5}
{"smiles": "Cc1cccc(-c2noc(CN3CCc4nn(C)c(=O)cc4C3)n2)c1", "Percent Effect": 87.8}
{"smiles": "CCC1=N[C@@]2(CC[C@@H]3CN(Cc4ccc(F)cc4)C[C@@H]32)C(=O)N1C", "Percent Effect": 8.18}
{"smiles": "CC(=O)c1c(C)nn(CC(=O)Nc2ccc(Br)cc2)c1C", "Percent Effect": 71.3}
{"smiles": "O=C(Nc1cccn(CC(F)(F)F)c1=O)c1ccncc1F", "Percent Effect": 17.1}
{"smiles": "CN(C)C(=O)N1CC2(CCOCC2)c2cc(NS(=O)(=O)C3CC3)ccc21", "Percent Effect": 15.4}
{"smiles": "O=C(CO)N1CCC(F)(F)C2(CCN(c3ccccc3)C2)C1", "note": "(stereo not drawn)", "Percent Effect": 23.1}
{"smiles": "COCc1nc2cc(NCc3cc[nH]n3)ccc2o1", "Percent Effect": 106}
{"smiles": "O=C1CC(c2ccccc2F)c2c(n3ccsc3nc2=O)N1", "note": "(stereo not drawn)", "Percent Effect": 11.7}
{"smiles": "COc1nccnc1-c1cc(NC2CCCC2)nc2[nH]ccc12", "Percent Effect": 6.38}
{"smiles": "c1ccc(Cc2noc(CN3CCc4cncnc4C3)n2)cc1", "Percent Effect": 43}
{"smiles": "COc1ccccc1C(=O)N1CCOC2(CCCN(C(C)=O)C2)C1", "note": "(stereo not drawn)", "Percent Effect": 8}
{"smiles": "Cc1nc(CN2CCO[C@@H]3CN(C(=O)CC4CC4)CC[C@@H]3C2)cs1", "Percent Effect": 12.7}
{"smiles": "CCS(=O)(=O)N1CC[C@@H]2[C@H](CC1)N(CC(C)C)CCS2(=O)=O", "Percent Effect": 10.5}
{"smiles": "Cn1ncc2c1NC(=O)CC2c1c(Cl)cccc1Cl", "note": "(stereo not drawn)", "Percent Effect": 25}
